Results from PubChem BioAssay (NCI).
About 83,000 compounds went through this panel and 20% of them were active in at least one assay; those are over-represented in the sample as a whole.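 Single-concentration screen, 48 h exposure, 96-well plates. Endpoint: percent growth. Below 10 = active.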 The source made the active and inactive calls.

Experiments:
Test in all cases: NCI-60 one-dose screen, 48 h (100 = growth as untreated, 0 = no growth, -100 = all killed)
Conditions in all cases: 10 µM unless noted
[1] = tested on: DU-145 prostate
[2] = tested on: K-562 leukemia
[3] = tested on: MALME-3M melanoma
[4] = tested on: MDA-MB-231 breast
[5] = tested on: RXF 393 renal
[6] = tested on: SF-268 CNS
[7] = tested on: SF-295 CNS
[8] = tested on: SF-539 CNS
[9] = tested on: UACC-257 melanoma
[10] = tested on: M14 melanoma
[11] = tested on: HCT-15 colon
[12] = tested on: HT29 colon
[13] = tested on: SNB-75 CNS
[14] = tested on: SNB-19 CNS
[15] = tested on: U251 CNS
[16] = tested on: PC-3 prostate
[17] = tested on: SK-MEL-5 melanoma
[18] = tested on: UACC-62 melanoma
[19] = tested on: LOX IMVI melanoma
[20] = tested on: SK-MEL-28 melanoma

Measured: growth

O=C(Nc1cnn2ccc(N3CCC[C@@H]3c3cc(F)ccc3F)nc12)N1CC[C@H](O)C1
inactive: [1] 110% | [2] 74.8% | [3] 114% | [4] 88.2% | [5] 80.7% | [6] 91% | [7] 96.9% | [8] 77.4% | [9] 70.8% | [10] 81.5% | [11] 92.6% | [12] 74.1% | [13] 29.1% | [14] 92% | [15] 85.7% | [16] 89.4% | [17] 97.8% | [18] 99% | [19] 80.1% | [20] 109%

COc1ccc(-c2cnc(-c3ccc(Cl)cc3)[nH]2)cc1OC
inactive: [1] 78.7% | [2] 115% | [3] 155% | [4] 78.6% | [5] 91.6% | [6] 78% | [7] 111% | [8] 95.6% | [9] 119% | [10] 115% | [11] 100% | [12] 97.6% | [13] 72.8% | [14] 96% | [15] 102% | [16] 81.3% | [17] 97.4% | [18] 94.6% | [19] 110% | [20] 104%

Cn1ncc(Cl)c1-c1cc(C(=O)N[C@H](CN)Cc2cccc(F)c2)sc1Cl
inactive: [1] 44.4% | [6] 27% | [11] 16.9%
active: [2] -21.1% | [3] -73.8% | [4] -9.49% | [5] -36.5% | [7] -12.5% | [8] -31.5% | [9] -87.7% | [10] -54.8% | [12] 0.334% | [13] -46.2% | [14] 9.05% | [15] -45.2% | [16] 9.61% | [17] -96.1% | [18] -19.5% | [19] -51.9% | [20] -72.7%

CCCS(=O)(=O)Nc1ccc(F)c(C(=O)c2c[nH]c3ncc(-c4ccc(Cl)cc4)cc23)c1F
active: [5] -11.6% | [7] 7.92% | [9] -6.6% | [10] 3.85% | [12] 4.44% | [13] 8.13% | [18] -22.6% | [20] 1.65%
inactive: [1] 49.3% | [2] 21.9% | [3] 11.2% | [4] 34.4% | [6] 41.4% | [8] 23.7% | [11] 28.4% | [14] 40.4% | [15] 18.5% | [16] 21.8% | [17] 15.9% | [19] 16.5%

C=CCN1C(=O)c2cccc3c(-c4ccc5c(c4)ncn5C4CCCCC4)ccc(c23)C1=O
active: [17] -27.8%
inactive: [1] 72.5% | [2] 26.2% | [3] 56% | [4] 57.1% | [5] 110% | [6] 72.4% | [7] 44.5% | [8] 71.4% | [9] 44.6% | [10] 50% | [11] 44.9% | [12] 23.4% | [13] 50.2% | [14] 76.1% | [15] 52% | [16] 22.8% | [18] 44% | [19] 50.3% | [20] 76.7%

C/C(=C(/c1ccc(Cl)cc1)c1ccc(OCCN2CCCCC2)cc1)c1ccccc1
inactive: [1] 97.6% | [2] 13.2% | [3] 76.9% | [4] 80.2% | [5] 84.7% | [6] 90.5% | [7] 83.8% | [8] 69.6% | [9] 80.3% | [10] 67.1% | [11] 24.8% | [13] 90.7% | [14] 86.7% | [15] 66.5% | [16] 66.8% | [17] 62% | [18] 64.9% | [19] 59.9% | [20] 91.5%
active: [12] 3.98%

CCc1cnn2c(NCc3ccc[n+]([O-])c3)cc(N3CCCC[C@H]3CCO)nc12
active: [1] 5.68% | [2] 1.85% | [3] -46.3% | [4] 2.67% | [5] -64.6% | [6] 3.65% | [7] 3.11% | [8] -48.1% | [9] -42.4% | [10] -42.5% | [11] 0.896% | [12] -29.3% | [13] -74.4% | [14] 6.92% | [15] -8.91% | [16] -20.5% | [17] -40.2% | [18] -70.7% | [19] 5% | [20] -34.3%

COc1cc2c(c(OC)c1)C1c3ccccc3NC(=O)N1CC2 (stereo not given)
inactive: [1] 13.2% | [2] 12.5% | [3] 28.5% | [4] 32.2% | [6] 48.2% | [7] 13.2% | [9] 56.4% | [11] 18% | [14] 44.7% | [15] 16.8% | [16] 22.6% | [17] 15.7% | [18] 15.6% | [19] 41.3% | [20] 49.8%
active: [5] 9.03% | [8] -9.57% | [10] -18.6% | [12] 6.37% | [13] 7.13%

CN(C)C/C=C/C(=O)Nc1cc2c(Nc3ccc(F)c(Cl)c3)ncnc2cc1O[C@H]1CCOC1
inactive: [7] 29.8%
active: [1] -7.97% | [2] 0.783% | [3] -75.1% | [4] -13.7% | [5] -22% | [6] 6.2% | [8] -84.6% | [9] -70.7% | [10] -82.8% | [11] -6.21% | [12] -2.13% | [13] -1.97% | [14] 8.32% | [15] -3.99% | [16] 5.5% | [17] -81.4% | [18] -42.3% | [19] -73.5% | [20] -57.5%

Cc1ccccc1N1C(c2ccccc2)=NNC12C=CC(=O)C=C2Cl (stereo not given)
inactive: [1] 110% | [2] 96.4% | [3] 98.6% | [4] 111% | [5] 132% | [6] 99.1% | [7] 108% | [8] 93.4% | [9] 81.1% | [10] 105% | [11] 108% | [12] 96.2% | [13] 96.3% | [14] 106% | [15] 94.2% | [16] 96.2% | [17] 115% | [18] 98.1% | [19] 98.7% | [20] 101%

Cc1c(CN2CCN(C(=O)[C@H](C)O)CC2)sc2c(N3CCOCC3)nc(-c3cnc(N)nc3)nc12
inactive: [2] 17.6% | [6] 12.1%
active: [1] 8.38% | [3] -52.3% | [4] 7.09% | [5] -40.1% | [7] -45% | [8] -47.5% | [9] -34.3% | [10] -21.4% | [11] 2.93% | [12] -13% | [13] -47.4% | [14] 3.17% | [15] 6.95% | [16] 8.68% | [17] -36.3% | [18] -62.6% | [19] 0.99% | [20] -30%

CCN(CC)c1cc2oc3cc(N)cc(=N)c-3nc2cc1C
inactive: [1] 85.7% | [2] 24.9% | [4] 26.7% | [5] 86.2% | [6] 64.5% | [7] 48.1% | [9] 32.9% | [10] 25.5% | [11] 37.8% | [12] 86.7% | [13] 11.6% | [14] 69.7% | [15] 19.4% | [16] 39.2% | [18] 30.8% | [20] 34.3%
active: [3] 1.85% | [8] 1.94% | [17] -2.64% | [19] -0.53%

CC/C(=C(\c1ccc(OCCN2CCCCCCC2)cc1)c1ccc(OC(=O)C2CCCCC2)cc1)c1ccc(Cl)cc1
inactive: [1] 108% | [2] 84.8% | [3] 94.1% | [4] 93.3% | [5] 110% | [6] 94.7% | [7] 104% | [8] 102% | [9] 87.3% | [10] 91.1% | [11] 94.3% | [12] 86.9% | [13] 99.7% | [14] 110% | [15] 98.9% | [16] 91.4% | [17] 102% | [18] 108% | [19] 102% | [20] 96.3%

COC(=O)Nc1nc2ccc(C(=O)c3ccc(N(C)C4COC4)cc3)cc2[nH]1
active: [2] 7.83% | [8] -7% | [10] 3.69% | [12] 0.909% | [17] 3.76%
inactive: [1] 12.7% | [3] 53.8% | [4] 37.8% | [5] 22.1% | [6] 41.5% | [7] 13.3% | [9] 44.4% | [11] 12.4% | [13] 16.4% | [14] 26.9% | [15] 17.2% | [16] 24.2% | [18] 34.3% | [19] 20.4% | [20] 56.9%

Oc1ccc(C(c2ccc(O)cc2)C(Cl)(Cl)Cl)cc1
inactive: [1] 109% | [2] 79.7% | [3] 134% | [4] 98.2% | [5] 101% | [6] 96.9% | [7] 96.1% | [8] 99.9% | [9] 119% | [10] 105% | [11] 93.4% | [12] 110% | [13] 66.4% | [14] 99.9% | [15] 106% | [16] 75.2% | [17] 100% | [18] 79.8% | [19] 87.6% | [20] 113%
